System: RARg:RXRa (NR concentration 270 nM, RXRa partner concentration 90 nM)
Assay: PBM binding z-score (relative to random genomic background probes); higher = stronger binding; sequences stand for … in GC…GCGATTGACAGCGTAGAATGAAGG
How it was run: (§1)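 Ligand-free nuclear receptor dimers were applied to custom Agilent 4×180K protein-binding microarrays whose double-stranded probes carried direct-repeat seeds, single-nucleotide variants, half-site ablations and random human genomic background sequences in 34-nt variable regions. Incubation lasted 1 h. Binding z-scores were computed against the random background probes from regression-normalized fluorescence.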

Row | Sequence | PBM binding z-score
1 | TGAATGAGGTTAAAGATCAGAGAACGTGGCGTCG | 2.23
2 | GCAGACAGGTGAAACGCAGGTAAGTCAGGGTGGC | 0.37
3 | TGTCATAGTTCAAAGGTAACGTAAGTATCCACAC | 4.15
4 | TAGCCTAGGTCATTAAGGGGCCAGTATAGAAAGC | 5.12
5 | CGGACGAGGGCATGAGTTGATAGCAAATGCCGAT | 1.16
6 | ATCTCAAGGTAAAAGTTCAGTGAATCCCGAGGAT | 2.29
7 | CCTACTGGCCCAAGGTCATTGATCAGTCAAAGCA | 3.48
8 | GGATCGAGGGCAAAGTTGATAGCATCTGTCGACG | 2.12
9 | AGTCAAAGTGCACTAGGTAACGTAAGATTCAGCT | 0.916
10 | AGAACGAGGGCACGCGGAGTTGATAGCAGAGTAG | 2.32
11 | CCTCGGAGGACAATAGGAGGTCAGAGCTGCCAGA | 2.71
12 | CCGACTGGGCCAAGGTTACCATAACGCACAGCCA | 0.614
13 | TCATATAGGGAAACAGGTGAAAGTCCGTAAGTTA | 0.344
14 | TAGCCTAGGTCATGCGGGCCAGTTTAGTGTCGGC | 3.96
15 | ACTAGCAGGCCAAATTTGGGTCACTCAAACAAAG | 2.39
16 | CAAACTAGGTCAGAGGTCAAAGTCGAGCCAACCA | 7.59
17 | TTACCAAGGAGAAGGTCGTTGATCCCTCTGTAGA | 0.225
18 | AGTCACAGTTCAGGACGAGGTAACGTAAAGCACG | 2.48
19 | TCATATAGGTAATACAGGTGCAAGTCGGCATCTA | 0.587
20 | CCGAGTAGGTTACGGGGCATTCAGGCAACGGTGA | 1.02

Row | Sequence | PBM binding z-score
21 | CAAACTAGGTCAACAGGTCAAAGTCCGCTTCCCG | 6.85
22 | ATCTCTAGGTAAGACTCAGTTCTGTGAAGAACGC | -0.271
23 | ATCTCTAGGTAACAAGTTCAGAGAAAGAGAGGAC | 1.45
24 | TCATATAGGTAAAAGGTGAAAGTAGGTGTGGTAA | 2.13
25 | TCTCGGAGGGCACGAAAGGTCAGAGCTCGACATC | 6.01
26 | GCGACTGGGGCATCAGCAGGTTACCGTAACTTAA | 0.702
27 | CAAACTCGGTCAAAGGTCAAAGTCGAGCCAACCA | 8.4
28 | ATCTCTACGTAAAGTTCAGTGAAAGATCGATAGA | 2.27
29 | GCTAGCAGGACATTTGGGTCACTCAATGACGGGC | 0.785
30 | TCTTGTAGATCAAGCAGGATAAGAAAGCCTGAGT | -0.278
31 | ACAGACAGGTGAGTGAAGGTAAATCAGCTGGACG | 0.297
32 | CATACAGGGCCAGCTAGGCCAGAGTAGGGACGGC | 0.0438
33 | GCGACTGGGGCAAAGCAGGTTACCAAAAGGTTGG | 0.739
34 | GCTGCTAGGTCAACTGTTGGTCAGCTAAAGCTCG | 5.23
35 | CCTACTGGGCCATCAGGGCATTGATATCAACGTT | 0.0558
36 | CCTACTGGGCCAAGGTCATCGATCAGTCAAAGCA | 4.18
37 | CCTTACGGGTCACGAGGTTATCGCACGACGAGCG | 6.31
38 | ATCGAAAGGACGAGGTGAGTATAGAGAAAGGGAA | 0.958
39 | TCATATATGTAAACAGGTGAAAGTCCGTAAGTTA | 0.551
40 | CCTAGCAGCCCAGGGTCACTCAAGCATTTCGCTT | 2.9

System: RARg homodimer (NR concentration 270 nM)
Assay: as above
How it was run: as §1

Row | Sequence | PBM binding z-score
41 | TGAATGAGGTTAAAGATCAGAGAACGTGGCGTCG | 1.36
42 | GCAGACAGGTGAAACGCAGGTAAGTCAGGGTGGC | 0.249
43 | TGTCATAGTTCAAAGGTAACGTAAGTATCCACAC | 3.54
44 | TAGCCTAGGTCATTAAGGGGCCAGTATAGAAAGC | 3.99
45 | CGGACGAGGGCATGAGTTGATAGCAAATGCCGAT | 1.89
46 | ATCTCAAGGTAAAAGTTCAGTGAATCCCGAGGAT | 1.96
47 | CCTACTGGCCCAAGGTCATTGATCAGTCAAAGCA | 2.65
48 | GGATCGAGGGCAAAGTTGATAGCATCTGTCGACG | 1.7
49 | AGTCAAAGTGCACTAGGTAACGTAAGATTCAGCT | 1.26
50 | AGAACGAGGGCACGCGGAGTTGATAGCAGAGTAG | 2.41
51 | CCTCGGAGGACAATAGGAGGTCAGAGCTGCCAGA | 2.63
52 | CCGACTGGGCCAAGGTTACCATAACGCACAGCCA | 0.453
53 | TCATATAGGGAAACAGGTGAAAGTCCGTAAGTTA | 0.215
54 | TAGCCTAGGTCATGCGGGCCAGTTTAGTGTCGGC | 4.73
55 | ACTAGCAGGCCAAATTTGGGTCACTCAAACAAAG | 1.39
56 | CAAACTAGGTCAGAGGTCAAAGTCGAGCCAACCA | 6.79
57 | TTACCAAGGAGAAGGTCGTTGATCCCTCTGTAGA | 0.0485
58 | AGTCACAGTTCAGGACGAGGTAACGTAAAGCACG | 1.95
59 | TCATATAGGTAATACAGGTGCAAGTCGGCATCTA | 0.617
60 | CCGAGTAGGTTACGGGGCATTCAGGCAACGGTGA | 1.07

Row | Sequence | PBM binding z-score
61 | CAAACTAGGTCAACAGGTCAAAGTCCGCTTCCCG | 6.36
62 | ATCTCTAGGTAAGACTCAGTTCTGTGAAGAACGC | 0.0813
63 | ATCTCTAGGTAACAAGTTCAGAGAAAGAGAGGAC | 1.32
64 | TCATATAGGTAAAAGGTGAAAGTAGGTGTGGTAA | 1.16
65 | TCTCGGAGGGCACGAAAGGTCAGAGCTCGACATC | 6.16
66 | GCGACTGGGGCATCAGCAGGTTACCGTAACTTAA | 0.193
67 | CAAACTCGGTCAAAGGTCAAAGTCGAGCCAACCA | 6.7
68 | ATCTCTACGTAAAGTTCAGTGAAAGATCGATAGA | 2.86
69 | GCTAGCAGGACATTTGGGTCACTCAATGACGGGC | 0.992
70 | TCTTGTAGATCAAGCAGGATAAGAAAGCCTGAGT | -0.0385
71 | ACAGACAGGTGAGTGAAGGTAAATCAGCTGGACG | 0.417
72 | CATACAGGGCCAGCTAGGCCAGAGTAGGGACGGC | 0.566
73 | GCGACTGGGGCAAAGCAGGTTACCAAAAGGTTGG | 0.527
74 | GCTGCTAGGTCAACTGTTGGTCAGCTAAAGCTCG | 5.32
75 | CCTACTGGGCCATCAGGGCATTGATATCAACGTT | 0.438
76 | CCTACTGGGCCAAGGTCATCGATCAGTCAAAGCA | 3.9
77 | CCTTACGGGTCACGAGGTTATCGCACGACGAGCG | 5.55
78 | ATCGAAAGGACGAGGTGAGTATAGAGAAAGGGAA | 1.48
79 | TCATATATGTAAACAGGTGAAAGTCCGTAAGTTA | 0.376
80 | CCTAGCAGCCCAGGGTCACTCAAGCATTTCGCTT | 2.45

From the supplement of paper PMC6555819
